# Source: PubChem BioAssay (NCATS)
# Records with an inconclusive call do not appear. Active and inactive are the calls of the source. The call rests on the fitted dose curve; in most records, active means well fitted inhibition curve with a large enough effect; inconclusive means small, poorly fitted or top-dose-only effect; inactive means flat fitted curve, though single readings scatter.
# Experiment: BET inhibitor-based combinations targeting novel dependencies in MECOM-rearranged (r) AML: AML-191 cell line (AID 2202236; further: nearly all actives have a fitted effect of over 35% in size;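 on viability (% of control): plate controls were vehicle wells for no effect and wells without cells for full effect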)
# Conditions: AML-191 viability, CellTiter-Glo luminescence, 48 h; series mostly up to 46 µM; viability (% of control): at the top concentration
# In short: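 Viability of cells (500 per well) is scored by luminescent CellTiter-Glo at 48 hr post-dosing. Eleven-point titrations are normalized to DMSO and empty controls and reduced to AUC values.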
# Potency means the concentration at half of the fitted maximal effect.
SMILES,Potency,viability (% of control)
C[C@@H](O)[C@@H](C)Oc1nc(Nc2ccc(S(=N)(=O)C3CC3)cc2)ncc1C(F)(F)F (stereo partly drawn),18.6 µM (active),–
Cc1[nH]c(/C=C2\C(=O)Nc3ccc(S(=O)(=O)Cc4c(Cl)cccc4Cl)cc32)c(C)c1C(=O)N1CCC[C@@H]1CN1CCCC1,9.34 µM (active),–
Cc1c(-c2c(-c3ccc(F)o3)sc3ncnc(O[C@@H](Cc4ccccc4OCc4ccnn4CC(F)(F)F)C(=O)O)c23)ccc(OCCN2CCN(C)CC2)c1Cl,5.25 µM (active),–
COc1cc(C(=O)NC(N)=Nc2ccc(C)c(NC(=O)c3ccc(-c4ccccc4)cc3)c2)cc(OC)c1OC,18.6 µM (active),–
CS(=O)(=O)c1ccc(-c2cnc(NCc3ccco3)n3cnnc23)cc1,–,95.3% (inactive)
Fc1cccc(-n2cnc3c(NCc4nc5c(F)c(F)ccc5[nH]4)nc(N4CCOCC4)nc32)c1,0.166 µM (active),–
Cc1ccc(Nc2cc(N[C@@H]3CCCC[C@@H]3N)nnc2C(N)=O)nc1C,18.6 µM (active),–
CCNC(=O)Nc1ccc(Oc2ncnc(N)c2/C=N/OC)cc1Cl,16.6 µM (active),–
O=c1oc2c(C3OCCCO3)c(O)ccc2c2c1CNCC2,18.6 µM (active),–
COC(=O)[C@H](CCCN=C(N)N)NS(=O)(=O)c1ccc(C)cc1,–,106% (inactive)
CNC(=O)c1ccc(N2C(=S)N(c3ccc(C#N)c(C(F)(F)F)c3)C(=O)C2(C)C)cc1F,–,85.8% (inactive)
CN(C)CCOc1ccc(-c2nc(-c3ccc4c(c3)CC/C4=N\O)c(-c3ccncc3)[nH]2)cc1,16.6 µM (active),–
Cc1ccc(F)c(NC(=O)Nc2ccc(-c3cccc4[nH]nc(N)c34)cc2)c1,16.6 µM (active),–
